Here are results for 10 compounds from PubChem BioAssay.

Calls of active or inactive are those of the source.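 Rule for the calls, unless noted: active = visually confirmed hit in the image check and inhibition above 20%; inconclusive = visually confirmed hit but inhibition not above 20%; inactive = no visual hit in the image check.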

The nature of test [1]: inhibitors of TNFa-induced NFkB p65 translocation, primary screen, imaging, HUVEC, MLSMR starter and 10KST1 sets (AID 438;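 active = inhibition above 20% together with a positive visual image hit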;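 note: compound added about 3h40 before a 20 min TNFalpha stimulation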;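 for inhibition: signal is the nuclear over cytoplasmic p65 intensity ratio per well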). Particulars: HUVEC TNFa-induced p65 nuclear translocation; cell count: measured here: nuclei count (cytotoxicity indicator), at 2.08 µM; inhibition: at 2 µM, stronger effect = higher value, 0% TNFa-plus-vehicle, 100% no-TNFa wells.
The nature of test [2]: reduction of polyQ htt aggregates in cells – imaging, exon1htt(103Q)mCFP cells, high-content imaging, primary screen (AID 483;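 active = visual image review flags a hit and inhibition of aggregation exceeds 20%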;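 note: compound exposure lasted 3 days before fixation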;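 for nuclei count: percent of the per-plate median nuclei count of sample wells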). Particulars: exon1htt(103Q)mCFP cell line, aggregate imaging, at 2 µM; inhibition of aggregation: stronger effect = higher value; nuclei count: measured here: cell count, toxicity.
Test [3] can be described thus: endothelial E-selectin expression blockers – imaging, HUVEC, immunofluorescence, MLSMR starter and 10KST1 sets, primary screen (AID 487).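 For inhibition: signal is fraction of cell area covered by stained E-selectin grains.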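 For nuclei count: 100% = median nuclei count of all wells on the same plate.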 Conditions: HUVEC TNFalpha-induced E-selectin immunofluorescence imaging, at 2 µM; inhibition: stronger effect = higher value; nuclei count: measured here: cell number, toxicity.
The nature of test [4]: Primary imaging screen for DUSP6 inhibitors that restore phospho-Erk in transfected HeLa cells, chemical complementation (AID 609;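 active = compounds giving at least 50% inhibition in the cell-based MKP-3 phosphatase rescue imaging test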;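 for inhibition: phospho-Erk level distribution per well compared with pooled transfected vehicle control wells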). Conditions: HeLa MKP-3 transfected, phospho-Erk imaging KS statistic, at 10 µM, cells stimulated with TPA for 15 min.
Test [5] has as its target Dual specificity protein phosphatase 6 (Homo sapiens) (UniProt Q16828). The description is as above. Conditions: HeLa MKP-3 transfected, phospho-Erk imaging KS statistic; at 10 µM; stronger effect = higher value; cells stimulated with TPA for 15 min.
Test [6] addresses Voltage-gated potassium channel subunit beta-2 (Rattus norvegicus) (UniProt P62483). Kind of test: inhibitors of rat Kvbeta2 reductase activity – biochemical, NADPH fluorescence, primary screen (AID 622;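 active = fluorescence slope higher than the sample average by over 3 SD, cut at about -0.22 in these data, passing the limit was not always enough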;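 note: slope of raw intensity against log time taken from 70 to 1610 s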). Conditions: recombinant KvBeta, 4-cyanobenzaldehyde reduction, at 10 µM, stronger effect = higher value.
For test [7] the target is unchanged. As to the kind of experiment: enhancers of rat Kvbeta2 NADPH turnover – biochemical, NADPH fluorescence, primary screen (AID 623;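 active = NADPH fluorescence slope more negative than the mean of all samples by about 3 SD, 99.7% confidence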;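 note: fluorescence intensity change per second fitted from 20 to 320 s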). Conditions: Recombinant KvBeta, NADPH fluorescence decrease slope, 10 min; at 10 µM; stronger effect = lower value.
Test [8] deals with Muscarinic acetylcholine receptor M4 (Homo sapiens) (UniProt P08173). Kind of test: M4-linked GIRK flux change, two-sided – cell-based, HEK293 M4/GIRK, thallium flux, BTC-AM, M4 allosteric agonist project, primary screen (AID 625;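 active = fluorescence slope after compound addition differing from the mean of all tested samples at 99.7% confidence, mostly higher but some lower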;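 note: thallium influx through GIRK channels coupled to M4 in HEK293 cells with BTC-AM dye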). Particulars: at 10 µM, actives lie on both sides.
Test [9] is described as follows: inhibitors of larval lipid processing in zebrafish, primary screen, whole organism, PED6 fluorescence, gall bladder and intestine (AID 686;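 active = a full or partial loss of lipid-probe fluorescence in the fish gall bladder, intestine or both, judged by eye; inactive = no fluorescence loss, or compound toxic to the fish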;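 note: larvae 5 to 7 days old with five fish per well; signal comes from phospholipase A2 cleavage of quenched PED6 carried via bile; overnight exposure to compound and PED6 before scoring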). Conditions: Zebrafish larvae PED6 lipid processing, fluorescence scoring; screened at 20 µM (by protocol).
The nature of test [10]: loss of swimming-algae plug formation – whole organism, Chlamydomonas reinhardtii, WT vs cilia-less mutant, absorbance, 96-well, primary screen (AID 463189;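 active = inhibition at or above 50% relative to wild type and mutant plate controls; inactive = inhibition below 50%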;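 note: 0% = wild type cc124 cells in DMSO and 100% = ciliumless bld1 mutant cells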). Conditions: Chlamydomonas reinhardtii gravitaxis, OD600 absorbance, 2 days; at 10 µM; stronger effect = higher value.
Test [11] can be described thus: blockers of RIG-like receptor reporter activation – cell-based, Sendai virus stimulus, luciferase, 10K MLSCN set, TLR/RLR signaling modifier project, primary screen (AID 602276;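 active = inhibition at or above 50% at 10 µM; inactive = inhibition below 50%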;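 note: firefly luciferase from ISG56 promoter only with Renilla not read in this screen; 0% = Sendai virus plus DMSO and 100% = medium plus DMSO without virus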). Conditions: HEK293 RL24 IRF3 luciferase reporter, at 10 µM, stronger effect = higher value.
Test [12] is described as follows: TLR3 IRF3 reporter activation blockers – cell-based, poly I:C stimulus, luciferase, 10K MLSCN set, primary screen (AID 602277;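 active = inhibition of the reporter signal at or above 50%; inactive = inhibition below 50%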). Conditions: HEK293-TLR3 RL24 IRF3 luciferase reporter, at 10 µM, stronger effect = higher value. Background: A reporter such as luciferase makes a cellular process visible.
Setting [13] is: measured here: cell density z-score.
[14] abbreviates: measured here: nuclear c-Myc green intensity z-score.
Where [15] appears, read: measured here: nuclear pErk red intensity z-score, stronger effect = higher value.

Dual specificity protein phosphatase 6 (Homo sapiens), sequence (Q16828 whole entry, looked up): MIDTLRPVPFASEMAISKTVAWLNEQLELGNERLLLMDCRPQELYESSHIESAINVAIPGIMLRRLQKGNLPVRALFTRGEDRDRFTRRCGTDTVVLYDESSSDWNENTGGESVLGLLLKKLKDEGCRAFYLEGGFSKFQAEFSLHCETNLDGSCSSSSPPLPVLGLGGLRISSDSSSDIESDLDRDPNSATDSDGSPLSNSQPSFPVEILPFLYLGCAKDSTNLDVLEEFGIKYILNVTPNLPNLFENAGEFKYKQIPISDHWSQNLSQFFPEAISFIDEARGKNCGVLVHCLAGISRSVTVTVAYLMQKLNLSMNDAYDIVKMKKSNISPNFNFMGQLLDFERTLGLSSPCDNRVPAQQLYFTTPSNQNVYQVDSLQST
Muscarinic acetylcholine receptor M4 (Homo sapiens), sequence (P08173 whole entry, looked up): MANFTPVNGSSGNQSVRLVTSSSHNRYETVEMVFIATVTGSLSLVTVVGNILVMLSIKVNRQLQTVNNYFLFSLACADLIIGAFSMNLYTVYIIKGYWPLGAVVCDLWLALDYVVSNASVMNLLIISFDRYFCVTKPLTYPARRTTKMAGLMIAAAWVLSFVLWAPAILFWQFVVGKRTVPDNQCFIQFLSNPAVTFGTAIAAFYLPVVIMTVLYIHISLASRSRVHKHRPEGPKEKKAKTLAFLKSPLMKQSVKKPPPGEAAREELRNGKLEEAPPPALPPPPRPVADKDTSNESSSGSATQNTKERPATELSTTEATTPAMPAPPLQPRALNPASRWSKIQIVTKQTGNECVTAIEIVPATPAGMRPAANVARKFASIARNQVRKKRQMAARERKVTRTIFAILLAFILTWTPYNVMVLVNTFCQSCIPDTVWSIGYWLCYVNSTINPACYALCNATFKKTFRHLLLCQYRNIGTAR
Voltage-gated potassium channel subunit beta-2 (Rattus norvegicus), sequence (P62483 whole entry, looked up): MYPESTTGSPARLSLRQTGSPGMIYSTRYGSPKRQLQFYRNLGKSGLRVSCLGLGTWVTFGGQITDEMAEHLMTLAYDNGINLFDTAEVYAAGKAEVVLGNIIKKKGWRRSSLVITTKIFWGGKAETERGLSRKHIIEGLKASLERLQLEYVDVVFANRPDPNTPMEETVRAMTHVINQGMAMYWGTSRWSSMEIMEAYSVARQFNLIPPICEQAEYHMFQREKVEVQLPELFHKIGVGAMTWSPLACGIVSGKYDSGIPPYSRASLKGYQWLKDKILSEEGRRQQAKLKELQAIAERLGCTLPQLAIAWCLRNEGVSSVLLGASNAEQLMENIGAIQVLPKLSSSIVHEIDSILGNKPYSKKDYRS

As usually defined, the inhibition is the change of the read-out against control, counted positive when it falls. On to `CCC(NC(=O)Nc1cc(OC)c(OC)c(OC)c1)(C(F)(F)F)C(F)(F)F`, for which the cell count in test [1] turned out to be 545. Besides, the inhibition in [1] was 3.4% (inactive); in [3] it was -82.9% (inactive); in test [5], 1.9e-07% (inactive); in test [10], 8.7% (inactive); in [11] it was 20% (inactive); in [12], 24.9% (inactive). Moreover, the inhibition of aggregation in test [2] was 15.8% (inactive). Further, the figures for the nuclei count in test [2] and in [3] were 97.5% and 141%, respectively. In addition, the z-score in [4] (setting [13]) was -0.0203; in [4] (setting [14]) it was 1.89; in test [4] (setting [15]), 0.038. Moreover, the fluorescence slope in test [6] is -0.48 (inactive); in [8], 0.00495 (inactive). For the same compound, the NADPH fluorescence slope in test [7] was -4e-05 (inactive). The compound was called inactive in test [9].

Consider `CN(C)CC(O)COc1ccc(-c2ccc(C#N)cc2)cc1` (stereo not given), for which the cell count in test [1] came out at 626. In addition, the inhibition in test [1] was -1.5% (inactive); in [3] it was -19.8% (inactive); in [5], -2.59% (inactive); in test [10], 98.7% (active); in [11] it was -0.588% (inactive); in [12], -4.77% (inactive). Also, the inhibition of aggregation in [2] is 6.6% (inactive). Besides, the values for the nuclei count in test [2] and in test [3] were 89.7% and 139%, respectively. Also, the z-score in test [4] (setting [13]) was 0.638; in [4] (setting [14]), -0.472; in test [4] (setting [15]), 2.41. Further, the fluorescence slope in [6] was -0.371 (inactive); in test [8], 0.00456 (inactive). In addition, the NADPH fluorescence slope in [7] is -4.8e-05 (inactive). The call in test [9] was inactive.

As to `CC(C)(C)NCc1cc2ccccc2[nH]c1=O`, the cell count in [1] was found to be 585. For the same compound, the inhibition is 4.5% (inactive) in test [1]; -165% (inactive) in test [3]; 16.8% (inactive) in test [5]; 3.94% (inactive) in test [10]; 12.2% (inactive) in test [11]; 18.4% (inactive) in test [12]. The inhibition of aggregation in test [2] is -3.4% (inactive). The nuclei count came out at 102% in test [2] and 146% in [3]. For the same compound, the z-score is -1.28 in test [4] (setting [13]), 1.15 in test [4] (setting [14]) and 0.508 in test [4] (setting [15]). The fluorescence slope is -0.451 (inactive) in test [6] and 0.00463 (inactive) in [8]. In addition, the NADPH fluorescence slope in [7] was -4.7e-05 (inactive). Also, the result in test [9] was inactive.

On to `CCOC(=O)C1(C(=O)OCC)C(c2ccccc2)CC(O)N1C(C)=O` (stereo not given), for which the cell count in test [1] amounted to 820. For the same compound, the inhibition in test [1] was -8.8% (inactive); in test [3] it was -65.8% (inactive); in [5], 32.3% (inactive); in test [10], 33.6% (inactive); in test [11], 15% (inactive); in test [12], 22.6% (inactive). In addition, in test [2], the inhibition of aggregation is -55.9% (inactive). The nuclei count in [2] was found to be 103%; in test [3], 126%. Also, the z-score in test [4] (setting [13]) is -0.838; in test [4] (setting [14]), 1.16; in test [4] (setting [15]), -0.266. The figures for the fluorescence slope in [6] and in test [8] were -0.351 (inactive) and 0.00504 (inactive), respectively. Also, the NADPH fluorescence slope in test [7] was -2.6e-05 (inactive). Moreover, in test [9], the call was inactive.

As for `COc1cccc(N2C(=O)C(O)=C(C(C)=O)C2c2ccc(OC)c(OC)c2)c1` (stereo not given), in test [1], the cell count worked out at 652. Further, the inhibition in test [1] is -3.8% (inactive); in [3], 34% (inactive); in [5], 2.46% (inactive); in test [10], -2.64% (inactive); in [11], 5.42% (inactive); in test [12], -0.11% (inactive). Further, the inhibition of aggregation in test [2] was 14% (inactive). Also, the nuclei count in [2] was 104%; in test [3] it was 106%. The z-score in [4] (setting [13]) was -1.18; in test [4] (setting [14]) it was -0.212; in [4] (setting [15]), 0.653. The values for the fluorescence slope in test [6] and in [8] were -0.453 (inactive) and 0.00642 (inactive), respectively. Also, the NADPH fluorescence slope in test [7] was -6.1e-06 (inactive). In addition, the compound was classed as inactive in [9].

Turning to `CCOC(=O)C1=C(CSc2nc(C)cc(C)c2C#N)OC(N)=C(C#N)C1c1cccs1` (stereo not given), in test [1], the cell count worked out at 502. Also, the inhibition in [1] was 7.3% (inactive); in test [3], -103% (inactive); in test [5], -2.47% (inactive); in test [10] it was 8.41% (inactive); in [11], 13.2% (inactive); in [12], 23.4% (inactive). In addition, in [2], the inhibition of aggregation is -14.2% (inactive). Moreover, the nuclei count in test [2] was 102%; in test [3], 95%. The z-score in test [4] (setting [13]) was 0.722; in test [4] (setting [14]) it was -1.39; in test [4] (setting [15]), -0.564. The fluorescence slope in test [6] is -0.493 (inactive); in test [8], 0.00829 (inactive). Moreover, in test [7], the NADPH fluorescence slope is -2.9e-05 (inactive). Moreover, the compound was classed as inactive in test [9].

For the compound `O=C(NC1CCS(=O)(=O)C1)c1c(NC(=O)C2COc3ccccc3O2)sc2c1CCCC2` (stereo not given), the cell count in test [1] turned out to be 657. Also, the inhibition in test [1] was -7% (inactive); in test [3], -35.3% (inactive); in test [5] it was 5.42% (inactive); in [10], 30.5% (inactive); in test [11] it was 17.1% (inactive); in [12], 14.6% (inactive). For the same compound, the inhibition of aggregation in test [2] is 3% (inactive). Further, the nuclei count came out at 97.6% in [2] and 143% in [3]. For the same compound, the z-score in [4] (setting [13]) is 0.65; in test [4] (setting [14]), -1.93; in [4] (setting [15]) it was 0.35. In addition, the fluorescence slope was -0.42 (inactive) in test [6] and 0.00528 (inactive) in [8]. Moreover, the NADPH fluorescence slope in test [7] is -4.5e-05 (inactive). For the same compound, the result in [9] was inactive.

Turning to `Cc1cc(C)n(C(=O)CNC(=O)C2COc3ccccc3O2)n1` (stereo not given), the cell count in test [1] came to 659. Also, the inhibition in test [1] is -7.8% (inactive); in test [3], -92.7% (inactive); in test [5], 3.66% (inactive); in [10], 15.9% (inactive); in test [11], 15.9% (inactive); in [12] it was 20.1% (inactive). Moreover, in test [2], the inhibition of aggregation was -13.6% (inactive). The nuclei count in test [2] is 105%; in test [3], 124%. Moreover, the z-score in [4] (setting [13]) is 0.273; in [4] (setting [14]), -1.59; in [4] (setting [15]), 0.636. The values for the fluorescence slope in [6] and in test [8] were -0.393 (inactive) and 0.00449 (inactive), respectively. The NADPH fluorescence slope in test [7] was -4.6e-05 (inactive). In test [9], the compound was called inactive.

With `CC(=O)c1c(OCC(=O)O)ccc2c(C)cc(=O)oc12`, in [1], the cell count was found to be 717. Besides, the inhibition in test [1] was 0.3% (inactive); in [3], -27.6% (inactive); in test [5], 5.95% (inactive); in test [10] it was 19.8% (inactive); in test [11], 16.9% (inactive); in test [12] it was 17.3% (inactive). The inhibition of aggregation in test [2] was 10.5% (inactive). Besides, the results for the nuclei count in test [2] and in [3] were 97.8% and 126%, respectively. Moreover, the z-score in test [4] (setting [13]) is -0.71; in [4] (setting [14]), 0.597; in test [4] (setting [15]), -0.576. For the same compound, the fluorescence slope is -0.455 (inactive) in test [6] and 0.00563 (inactive) in test [8]. For the same compound, the NADPH fluorescence slope in test [7] is -6.6e-05 (inactive). Moreover, the call in test [9] was inactive.

For `Nn1c(SCC(=O)Nc2ccc3c(c2)OCCO3)nnc1C(F)(F)F`, the cell count in test [1] worked out at 598. Besides, the inhibition is 0% (inactive) in test [1]; -26.1% (inactive) in [3]; 10.9% (inactive) in [5]; 11.3% (inactive) in test [10]; 12.4% (inactive) in test [11]; 21.3% (inactive) in test [12]. Also, in [2], the inhibition of aggregation is -32.9% (inactive). The nuclei count amounted to 105% in test [2] and 110% in test [3]. Besides, the z-score is 0.295 in [4] (setting [13]), -0.513 in test [4] (setting [14]) and -1.34 in [4] (setting [15]). Moreover, the fluorescence slope in test [6] was -0.426 (inactive); in [8] it was 0.00501 (inactive). Further, the NADPH fluorescence slope in test [7] was -5.4e-05 (inactive). Also, in [9], the compound was called inactive.
